From PubChem BioAssay AID1240 (Sanford-Burnham Center for Chemical Genomics, 2008)
The whole screen tested about 50,000 compounds, of which about 800 (1.6%) showed an effect of 50% or more. The full list was thinned out, with strong results kept by preference.

Target: Bcl-2-like protein 10 (Homo sapiens) (UniProt Q9HD36)
Assay: TR3 peptide-Bcl-B binding displacers, biochemical primary FP assay, phenotype converters (AID 1240);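 also: 0% = Bcl-B with tracer peptide and DMSO and 100% = tracer peptide lacking Bcl-B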
Conditions: GST-Bcl-B / FITC-TR3 peptide fluorescence polarization; stronger effect = higher value; compound at 3.75 mg/L

Sequence of Bcl-2-like protein 10 (Homo sapiens) (Q9HD36 whole entry, looked up): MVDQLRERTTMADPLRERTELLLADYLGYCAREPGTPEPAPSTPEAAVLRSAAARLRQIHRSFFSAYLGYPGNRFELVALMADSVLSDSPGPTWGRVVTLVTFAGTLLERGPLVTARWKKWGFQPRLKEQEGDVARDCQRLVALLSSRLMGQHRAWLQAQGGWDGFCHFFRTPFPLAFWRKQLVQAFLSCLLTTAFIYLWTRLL

Row | SMILES | displacement
1 | C=C1CC(C)OC(c2ccccc2O)C1 (stereo not given) | -4.4%
2 | CCOC(=O)C(C)Oc1cc2oc(=O)cc(-c3ccccc3)c2cc1CC (stereo not given) | 11%
3 | COc1ccc(C=C2C(=O)c3ccccc3C2=O)c(OC)c1 | 181%
4 | COC(=O)c1c(NC(=O)/C=C/c2ccco2)sc(C)c1C | -12.6%
5 | c1ccc2nc3c(cc(N4CCOCC4)c4ccccc43)nc2c1 | 147%
6 | CCN1C(=O)c2cccc3c(S(=O)(=O)N(C)C)ccc1c23 | 6.6%
7 | CC1CCN(C(=O)CN(c2cccc([N+](=O)[O-])c2)S(=O)(=O)c2ccccc2)CC1 | 3.3%
8 | COCCOC(=O)c1c(C)oc2c1cc(NS(=O)(=O)c1ccc(F)cc1)c1ccccc12 | 18%
9 | COc1cccc(/C=N/NC(=O)c2cc(C)[nH]n2)c1OC | -9%
10 | COc1ccc(OCC(O)Cn2c(C)nc3ccccc32)cc1 (stereo not given) | -22.4%
11 | COc1ccc(C(=O)N2CCN(Cc3ccc4c(c3)OCO4)CC2)cc1OC | 10.6%
12 | O=C1c2ccccc2-c2onc3ccc(NC4CCCCC4)c1c23 | 59.4%
13 | COc1ccc(C(=O)Nc2ccc(N(C)C)cc2)cc1 | 6%
14 | COc1ccc(OC)c2c1C(=O)c1ccccc1C2=O | 101%
15 | COC(=O)c1cccc(S(=O)(=O)N2CCOCC2)c1 | -16%
16 | COc1ccc(/C=C2\C=C(c3ccc(Cl)cc3)OC2=O)cc1OC | 147%
17 | O=C(O)c1ccc(Cl)c(S(=O)(=O)N2CCCC2)c1 | 5.8%
18 | CCOc1ccc(-c2csc(/C(C#N)=C/c3ccco3)n2)cc1 | -6%
19 | CCN(CC)c1ccc(/C=C2/C(=O)NN(c3ccc(C)cc3)C2=O)c(O)c1 | 23.1%
20 | Cc1ccc(CNC(=O)c2ccc([N+](=O)[O-])cc2Cl)cc1 | 0.9%
21 | CC(=O)OC1CC(C)(C)N([O])C(C)(C)C1 | 5.8%
22 | Cc1ccc(S(=O)(=O)N2CCN(C(=O)COc3ccc(Cl)cc3)CC2)cc1 | -15.1%

Row | SMILES | displacement
23 | C/C(=C\C(=O)c1ccc(Cl)cc1)Nc1ccc(Br)c(C)c1 | 4.4%
24 | CCN(CC)CCC(=O)c1ccc2c(c1)OCO2 | -5.3%
25 | C=C(C)COc1ccc2cc(-c3nc4ccccc4s3)c(=O)oc2c1 | 66.5%
26 | NC1=NC(=O)/C(=C/c2ccc(Br)cc2)S1 | 3.7%
27 | COc1cccc(/C=C2\N=C(c3cccs3)OC2=O)c1OC | 59.5%
28 | COc1ccc(Br)cc1C1C(C(=O)OCCOC(C)C)=C(C)NC2=C1C(=O)CCC2 (stereo not given) | -2.6%
29 | NC(=O)c1ccccc1N=Cc1cc(Cl)cc(Cl)c1O | -7.2%
30 | O=C(CCN1C(=O)/C(=C/c2cccs2)SC1=S)Nc1cccnc1 | 135%
31 | CCOc1ccc(/C=C2/SC(=S)NC2=O)cc1Cl | 11.7%
32 | C=CCN1C(=O)/C(=C/c2cccc(OCc3ccccc3Cl)c2)SC1=S | -4.4%
33 | Nc1nnc2c(n1)-c1ccccc1C2=O | 1%
34 | O=C(/C=C/c1ccc(-c2cccc([N+](=O)[O-])c2)o1)Nc1ccc(Cl)cc1 | 4.5%
35 | O=c1[nH]c(=O)n(-c2ccccc2Cl)c(O)c1C=NCCCn1ccnc1 | 11.5%
36 | COC(=O)c1sccc1NC(=O)/C=C/c1ccc([N+](=O)[O-])cc1 | 5.4%
37 | CCOC(=O)c1c(NC(=O)c2ccc(Cl)cc2Cl)sc(C(N)=O)c1C | 88.7%
38 | O=C1NC(=O)N(c2ccc(Br)cc2)C(=O)/C1=C/c1ccco1 | 30.1%
39 | CCOC(=O)C1=C(C)N=c2s/c(=C\c3ccc(C)o3)c(=O)n2C1c1ccc(SC)cc1 (stereo not given) | 65.3%
40 | COc1cc(/C=C2\C(=O)NC(=O)N(c3cccc(Br)c3)C2=O)cc(Cl)c1O | 4.4%
41 | O=C(Cc1cccs1)NCC1CCCO1 (stereo not given) | 14.5%
42 | CCOc1ccc(/C=C2\SC(=S)N(CCC(=O)N3CCN(C)CC3)C2=O)cc1 | 1.2%
43 | N#C/C(=C/c1ccc(O)cc1)C(=O)Nc1cccc(Br)c1 | -32.7%
44 | O=C(O)CCCCCN1C(=O)C(O)=C(C(=O)/C=C/c2ccccc2)C1c1cccc([N+](=O)[O-])c1 (stereo not given) | 96.1%

Row | SMILES | displacement
45 | CC(=O)Nc1ccc(NC2=C(Cl)C(=O)c3ccccc3C2=O)cc1 | 7.1%
46 | CCOC(=O)c1c(NC(=O)c2ccc(Cl)cc2)sc2ccccc12 | 39.1%
47 | CC(=O)Nc1sc2c(c1C(N)=O)CCC(C)C2 (stereo not given) | 10.6%
48 | C=CCn1c(C)nc2c(cnn2-c2ccccc2)c1=O | -0.7%
49 | CCN1C(=O)/C(=C\c2ccc(Br)cc2)SC1=S | 7.1%
50 | COc1cc(C(=O)Nc2cccc(-c3cc4ccccc4oc3=O)c2)cc(OC)c1OC | 3.9%
51 | C=C(C)CNC(=S)NC1=C(C)N(C)N(c2ccccc2)C1=C | -10.7%
52 | CCc1ccc(NC(=O)CC2Nc3ccccc3NC2=O)cc1 (stereo not given) | -35.7%
53 | COc1ccc(-c2cc(C(=O)OC(C)C)c3cc(Br)ccc3n2)cc1 | -3.9%
54 | O=C(Oc1ccc(/C=N/NS(=O)(=O)c2ccc(Cl)cc2)cc1)c1ccco1 | 6.4%
55 | C=C(Br)Cn1c(C)nc2ccccc21 | 14.6%
56 | CCOC(=O)c1c(NC(=O)/C=C/c2cccs2)sc(C)c1C | 2.9%
57 | CC(=O)N/C(=C\c1ccc(F)cc1)C(=O)NC(C(=O)O)C(C)C (stereo not given) | 81.8%
58 | O=C1c2ccccc2C(=O)c2c(NCCO)ccc(NCCO)c21 | 46.4%
59 | CCCOP(=O)(OCCC)C(Nc1ccc(Cl)cc1)c1ccc(Br)cc1 (stereo not given) | 17.1%
60 | CCCC1=NN2C(=N)/C(=C/c3ccc(OCc4ccc(F)cc4)c(OCC)c3)C(=O)N=C2S1 | -6.7%
61 | COc1ccc(Cl)cc1NC(=O)c1cc(-c2cccs2)nc2ccccc12 | 8.5%
62 | O=c1cc(=O)n(-c2ccccc2)c2ccccc12 | -0.3%
63 | COc1cc(/C=c2\sc3nc4ccccc4n3c2=O)cc(Cl)c1OCc1ccccc1Cl | 2.3%
64 | COc1ccc(NC2(c3ccccc3)C(=O)c3c(Cl)c(Cl)c(Cl)c(Cl)c3C2=O)cc1 | 4.4%
65 | CCOC(=O)C1=C(C)NC2=C(C(=O)CC(C)(C)C2)C1c1ccc(OC(F)F)cc1 (stereo not given) | -0.2%
